For the assay, the target named is Polyunsaturated fatty acid lipoxygenase ALOX12 (Homo sapiens) (UniProt P18054). Kind of assay: Confirmation qHTS Assay for Inhibitors of 12-hLO (12-human lipoxygenase). The note with it: purified 12-hLO, xylenol orange absorbance; activity change, negative = inhibition: hits give low values. Put shortly: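 Enzyme reaction at room temperature: 150 nM 12hLO preincubated 15 min with compound, then 40 uM arachidonic acid for 30 min. Product quantified via Fe(III)-xylenol orange, 30 min, 573-to-405 nm absorbance ratio; buffer 25 mM Hepes pH 7.0 with Triton X-100.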

Records with an inconclusive call do not appear. Unmarked numbers belong to inactive results. Active and inactive are the calls of the source. Calls come from the whole dose curve; as a rule, active = well fitted inhibition curve with a large enough effect; inconclusive = small, poorly fitted or top-dose-only effect; inactive = flat fitted curve, though single readings scatter.

Among the data in PubChem BioAssay AID2162 (National Center for Advancing Translational Sciences (NCATS), 2009) are activity change, negative = inhibition and Potency values, retold here.

Sequence of Polyunsaturated fatty acid lipoxygenase ALOX12 (Homo sapiens) (P18054 whole entry, looked up): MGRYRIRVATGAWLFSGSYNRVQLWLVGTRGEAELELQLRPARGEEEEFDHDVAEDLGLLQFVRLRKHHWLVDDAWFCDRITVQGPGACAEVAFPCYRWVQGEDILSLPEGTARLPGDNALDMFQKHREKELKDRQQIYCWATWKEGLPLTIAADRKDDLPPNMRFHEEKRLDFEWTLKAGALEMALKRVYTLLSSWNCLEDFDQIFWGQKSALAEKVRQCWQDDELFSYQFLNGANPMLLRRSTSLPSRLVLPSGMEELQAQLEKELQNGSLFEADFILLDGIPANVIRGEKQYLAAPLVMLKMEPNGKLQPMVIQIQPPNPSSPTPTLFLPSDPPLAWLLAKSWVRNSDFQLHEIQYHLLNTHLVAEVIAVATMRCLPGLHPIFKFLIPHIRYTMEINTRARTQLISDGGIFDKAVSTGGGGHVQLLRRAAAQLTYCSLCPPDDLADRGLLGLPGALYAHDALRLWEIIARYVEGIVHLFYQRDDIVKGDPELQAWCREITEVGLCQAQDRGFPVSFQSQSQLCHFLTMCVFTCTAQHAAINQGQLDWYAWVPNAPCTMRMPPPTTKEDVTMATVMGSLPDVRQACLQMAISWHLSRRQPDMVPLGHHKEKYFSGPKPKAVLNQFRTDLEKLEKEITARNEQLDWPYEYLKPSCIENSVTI

As for `CCOc1cc(-c2cc(-c3ccc(N)cc3)nc(N)c2C#N)ccc1O`, the activity change, negative = inhibition is -26.8%.

In the case of `CC(=O)N1CCN(c2ccc(NCc3ccc(C)cc3)cc2)CC1`, the Potency is 22.4 µM (active).

For the molecule `CCC(=O)NC(c1cccs1)c1cc([N+](=O)[O-])c2cccnc2c1O` (stereo not drawn), the Potency was 7.94 µM (active).
